# Shown are actives, neighbours in structure and some others; about 3.2% of the full set was active somewhere.
# aDG glyco up = increases alpha dystroglycan glycosylation | Pro5-aDG cells, alpha-DG glycosylation AlphaScreen (IIH6); 0% Pro5, 100% B10-LARGE cell signal | activation, % at 10 µM | 0.22% of 360,000 active | AID 624168;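 active = activation of at least 8% versus controls, or a plate z-score of at least 8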;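 note: Pro5 are CHO cells carrying HIG-tagged alpha-DG that lacks glycosylation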
# FAS TE block = FAS thioesterase (human) inhibition; P49327; recombinant FAS-TE, OMFH fluorogenic substrate, fluorescence endpoint; inhibition, % at 15 µM; 0.67% of 360,000 active;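 active = compounds whose normalised, plate-corrected inhibition of enzyme fluorescence in the single-dose primary screen is 50% or more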
# CRFBP-R2 agonist = agonists of human CRF-binding protein/CRF-R2 receptor complex; 0.46% of 350,000 active; activation, % at 13.2 µM; HEK293 CRF-R2/CRF-BP, calcium dye fluorescence (FLIPR); percent of saturating CRF peptide response; AID 588473;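 active = activation of at least 50%, plus an integration ratio under a set limit after plate pattern correction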
# Cardio protect = protects H9c2 cardiomyocytes from peroxide injury; H2O2 injury protection, ATPLite, 2 h; 0.63% of 360,000 active; protection from H2O2 cell death, % at 20 µM;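 active = compounds giving at least 50% protection of heart cells from peroxide-induced death in the single-dose screen, raw or plate-pattern-corrected value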
# PfG6PD inh = PfG6PD (Plasmodium falciparum) enzyme inhibition; PfGluPho enzyme, NADPH resazurin-diaphorase fluorescence; inhibition, % at 20 µM; 0.78% of 350,000 active; AID 504690;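 active = inhibition reaching at least a set limit at 20 µM in the primary screen, cut at about 59% in these data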
# CRFR2-BP antag = CRF-BP/CRF-R2 complex antagonism; HEK293 CRF-R2/CRF-BP, CRF-induced calcium fluorescence; inhibition, % at 11.8 µM; 0.59% of 350,000 active; AID 588475;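 active = inhibition of the ligand-induced calcium signal above about 50% at the single tested concentration, limit read from the data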
# FAS-TE inh conf = confirmation of human fatty acid synthase thioesterase inhibitors | 45% of 2,300 active | inhibition, % at 15 µM | recombinant FAS-TE, OMFH fluorogenic substrate, fluorescence | shares compounds with FAS TE block | AID 624325;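 active = compounds inhibiting the enzyme by at least 50% at 15 µM in any one of the replicates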
# Hits are given with their value; - = inactive; . = no result shown.
SMILES,aDG glyco up,FAS TE block,CRFBP-R2 agonist,Cardio protect,PfG6PD inh,CRFR2-BP antag,FAS-TE inh conf
N#C/C(=C\c1c(N2CCC(C(N)=O)CC2)nc2ccccn2c1=O)S(=O)(=O)c1ccc(Cl)cc1,-,55,-,-,-,-,30
CC(C)(C)c1ccc(-n2nc(C(N)=O)c(O)cc2=O)cc1,-,-,-,-,-,-,.
Cc1ccc(NC(=O)COC(=O)C2CC(=O)N(Cc3ccccc3)C2)cc1S(=O)(=O)N(C)C (stereo unspecified),-,-,-,-,-,-,.
O=[N+]([O-])c1ccc(Sc2ncccn2)c([N+](=O)[O-])c1,-,-,-,-,-,-,.
Cc1c(C(=O)Nc2ccc(Cl)cc2)c2ccccn2c1C(=O)c1ccc([N+](=O)[O-])cc1,-,71,-,-,-,-,-
CC(C)CC(=O)NC(NC(=O)CC(C)C)c1cccc([N+](=O)[O-])c1,-,-,-,-,-,-,.
COC(=O)N1C(=O)[C@](Cc2ccccc2)(c2ccccc2)N1C(=O)OC,-,63,-,-,-,-,75
O=C1c2cccc3cccc(c23)C(=O)N1OS(=O)(=O)c1ccccc1,-,-,-,-,-,-,.
COc1ccc(-c2nc(N)ncc2-c2csc(C)n2)c(O)c1OC,-,-,-,-,-,-,.
COc1cc(C(=O)N/C(=C\c2cn(S(=O)(=O)N(C)C)c3ccccc23)C(=O)N2CCCC2)cc(OC)c1OC,-,-,-,-,-,-,.
CN1CCN(c2ccc(S(=O)(=O)N3CCOCC3)cc2NC(=O)COc2ccc(C#N)cc2)CC1,-,-,-,-,-,-,.
COc1ccc(CNCc2cccc(Oc3ccccc3)c2)cc1,-,-,-,-,-,-,.
Cc1ccc(Cc2c(-c3ccccc3)nc3ccc(Br)cn23)cc1,-,-,-,-,-,-,.
C[C@@H]1CCCCO[C@H](CN(C)S(=O)(=O)c2ccc(F)cc2)[C@@H](C)CN([C@H](C)CO)C(=O)c2cc(NC(=O)Nc3ccc(C(F)(F)F)cc3)ccc2O1,-,74.2,-,-,-,-,-
CCCCn1c(N)c(N(CC)C(=O)c2cc3c(s2)CCCCC3)c(=O)[nH]c1=O,-,-,-,-,-,-,.
O=C1C(Cc2ccccc2)Nc2ncnc(N3CCN(c4ccccc4)CC3)c2N1Cc1ccc(Cl)cc1 (stereo unspecified),-,84,-,-,-,-,-
COc1cc(/C=N/NC(=O)Cc2ccccc2)ccc1Oc1ccc([N+](=O)[O-])cc1[N+](=O)[O-],-,58.7,-,-,-,-,-
CN(C)S(=O)(=O)c1cc(NC(=O)COC(=O)c2ccc3c(c2)OCO3)ccc1Cl,-,-,-,-,-,-,.
Cc1cccc(NC(=O)C2CCCCN2S(=O)(=O)c2ccccc2)c1C (stereo unspecified),-,-,-,-,-,-,.
O=C(Nc1ccc(N2CCN(C(=O)c3ccccc3)CC2)cc1)c1ccc2c(c1)OCCO2,-,-,-,-,-,-,.
CC[C@]1(c2cccc(C)c2)C(=O)N(C(=O)OC)N1C(=O)OC,-,62,-,-,-,-,59
N#C/C(=C\c1c(N2CCN(Cc3ccccc3)CC2)nc2ccccn2c1=O)S(=O)(=O)c1ccccc1,-,56,-,-,-,-,-
CCn1cc(C(=O)NCCCN(C)c2ccccc2)c(=O)c2cc(S(=O)(=O)N(C)C)ccc21,-,-,-,-,-,-,.
O=C(NN1C(=O)C2C(c3ccccc3)C=CC(c3ccccc3)C2C1=O)c1cccc(Br)c1 (stereo unspecified),-,54,-,-,-,-,45
Cc1nn(-c2ccccc2)c(N2CCCC2)c1/C=N/NC(=O)c1cc(-c2cccs2)nc2ccccc12,-,80.4,-,-,-,-,-
SMILES,aDG glyco up,FAS TE block,CRFBP-R2 agonist,Cardio protect,PfG6PD inh,CRFR2-BP antag,FAS-TE inh conf
COc1ccc([N+](=O)[O-])cc1NC(=O)CSCc1ccccc1,-,62.4,-,-,-,-,-
O=C(/C=C/c1cccc([N+](=O)[O-])c1)NCCSc1ccccc1,-,68.6,-,-,-,-,79.7
COc1ccc(N2CCN(C(=O)c3cc4c(s3)-c3ccccc3S(=O)(=O)C4)CC2)cc1,-,-,-,-,-,-,.
Cc1cc(N2CCOCC2)nc2ccc(NC(=O)CCC(=O)N3CCC(C)CC3)cc12,-,-,-,-,-,-,.
CN(C(=O)COC(=O)CNC(=O)c1ccc(C(C)(C)C)cc1)c1c(N)n(Cc2ccccc2)c(=O)[nH]c1=O,-,-,-,-,-,-,.
COCCn1c(=O)c2c(nc3n2CCCN3CCc2ccc(OC)c(OC)c2)n(C)c1=O,-,-,-,-,-,-,.
CCn1cc(C(=O)NCc2ccc(Cl)cc2)c(=O)c2cc(S(=O)(=O)N(C)C)ccc21,-,64.1,-,-,-,-,76.6
O=C1S/C(=C\c2ccc(O)c([N+](=O)[O-])c2)C(=O)N1Cc1cccc([N+](=O)[O-])c1,-,78.4,-,-,-,91.7,51.2
Cc1cc(S(=O)(=O)Nc2ccc(C(=O)NCC3(N(C)C)CCCCC3)cc2)ccc1F,-,-,-,-,-,-,.
CC12CCC(C(=O)OC3CCCCC3)(OC1=O)C2(C)C (stereo unspecified),-,-,-,-,-,-,.
COc1ccc(Cl)cc1NC(=O)c1nnn(CC(=O)Nc2cc(C)cc(C)c2)c1N,-,-,-,-,-,-,.
COc1ccc(C2=C(C=C(C#N)C#N)C(c3ccccc3C)c3ccccc3O2)cc1OC (stereo unspecified),-,69,-,-,-,-,-
Cc1ccc([N+](=O)[O-])cc1NC(=O)CN(C1CCCCC1)S(=O)(=O)c1ccc(Cl)cc1,-,54.2,-,-,-,-,-
Cc1nn(-c2ccccc2)c(N2CCCC2)c1/C=N/NC(=O)c1cc(-c2ccccn2)nc2ccccc12,-,77.0,-,56.6,-,-,-
Fc1ccc(-c2nc3c4ccccc4ccn3c2CC2CCCCC2)cc1,-,-,.,-,.,.,.
O=C(NC(=S)NCCC1=CCCCC1)c1cncc(Br)c1,-,-,-,-,-,-,.
CSc1ccccc1NC(=O)CSc1n[nH]c(N)n1,-,-,-,-,-,-,.
C[C@@H](NC(=O)c1[nH]cnc1C(=O)Nc1ccc(Cl)cc1)c1ccccc1,-,64,-,-,-,-,63

# Assay outcomes (PubChem BioAssay)
